Measurements taken from PubChem BioAssay.
Inconclusive results are not listed. Active and inactive are the calls of the source.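 How the source made its calls, unless noted: active means normalized viability below 100% at a tested concentration; inactive means the rest.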

Experiments:
[1] = viability loss in pontine glioma line – cell-based, SU-DIPG-XVII, MIPE5.0, CellTiter-Glo, qHTS, dose response (AID 1347060; cut-off not given, nearly all actives have AC50 up to about 26 µM;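 on AC50: cells exposed to compound for 48 hours before viability readout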); settings: CellTiter-Glo ATP luminescence
[2] = viability loss in pontine glioma line – cell-based, SU-DIPG-XIII, MIPE5.0, CellTiter-Glo, qHTS, dose response (AID 1347064; cut-off not given, nearly all actives have AC50 up to about 23 µM;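 on AC50: cells exposed to compound for 48 hours before the viability read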); settings: CellTiter-Glo ATP luminescence
[3] = viability loss in pontine glioma line – cell-based, SU-DIPG-XXV, MIPE5.0, CellTiter-Glo, qHTS, dose response (AID 1347065; cut-off not given, nearly all actives have AC50 up to about 26 µM;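 further: cells exposed to compound for 48 hours before ATP readout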); settings: CellTiter-Glo ATP luminescence
[4] = growth inhibition of DIPG cells – cell-based, MIPE4.0 library, CellTiter-Glo luminescence, qHTS (AID 1347066; cut-off not given, nearly all actives have AC50 up to about 30 µM;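 further: cells exposed to compound for 48 hours before readout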); settings: SU-DIPG-VI viability, CellTiter-Glo ATP luminescence
[5] = JHH-DIPG-1 glioma cell viability, MIPE5.0 library, CellTiter-Glo luminescence, qHTS (AID 1347067; cut-off not given, nearly all actives have AC50 up to about 26 µM;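 further: cells exposed to compound for 48 hours before readout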); settings: JHH-DIPG-1 glioma viability, CellTiter-Glo ATP luminescence
[6] = growth inhibition of DIPG cells – cell-based, MIPE5.0 library, qHTS (AID 1347068; cut-off not given, nearly all actives have IC50 up to about 30 µM); settings: SU-DIPG-XXV viability
[7] = viability loss with induced miR-34 in A549 – imaging, A549 dox-inducible miR-34, nuclei and caspase counts, primary screen (AID 1347080;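 active means compounds whose cell count with miR-34 switched on is under 0.7 times the count with it off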); settings: A549 miR-34 inducible, Hoechst nuclei count, 48 h
[8] = MELAS cybrid and Rieske KO viability enhancers – cell-based, MELAS cybrids, Rieske KO mouse fibroblasts, CellTiter-Glo, primary screen (AID 1508586;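 active means mean z-score across replicates of 1.96 or higher in either the MELAS or the Rieske mutant cell line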;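 further: z relative to plate mean and SD of compound and empty wells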); settings: low glucose
[9] = compounds altering HSF1 focus formation in cells – imaging, Selleck Cancer Library (AID 1347162; in the data active means plate-normalised HSF1 focus index below about 0.46); settings: human cells, HSF1 nuclear foci imaging, at 10 µM; SSMD: measured here: HSF1 foci SSMD mean; cell count: measured here: cell number; plate-normalised HSF1 focus index: stronger effect = lower value
[10] = drug combination growth inhibition, ovarian cancer – cell-based, oncology-focused library, rucaparib conditional, profiling panel (AID 1508598); settings: patient-derived ovarian cancer cells, CellTiter-Glo viability, 144 h, stronger effect = lower value
[11] = stronger effect = lower value, cell number ratio, induced over uninduced
[12] = measured here: relative caspase fold change +Dox/-Dox
[13] = measured here: total cells with miR-34 induction, stronger effect = lower value
[14] = measured here: total cells without miR-34 induction
[15] = MELAS cybrid survival, CellTiter-Glo 48 h, stronger effect = higher value
[16] = Rieske KO mouse fibroblast survival, CellTiter-Glo 72 h

CC(C)(C)NC(=O)c1cncn1C1CCN(c2ccc(-c3nnc(C(F)(F)F)o3)cn2)CC1
active: AC50 [1] 10500 nM | AC50 [2] 5900 nM | AC50 [3] 1480 nM

Cc1cc(-c2ccc(CC(=O)Nc3ccc(-c4cccnc4)cc3)cc2)ccn1
7810: cell count [7, 13]
inactive: outcome [1] | outcome [2] | outcome [3] | outcome [4] | outcome [5] | outcome [6] | fold change [7, 11] 0.957 | z-score [8, 15] -0.327
8160: cell count [7, 14]
0.839: fold change [7, 12]
-0.153: z-score [8, 16]

O=C(C[C@@H]1C/C=C\CCC(=O)O[C@H](c2ccccc2)CNC1=O)NCc1ccc(Cl)cc1
inactive: outcome [1] | outcome [2] | outcome [3] | outcome [4] | outcome [5] | outcome [6]

COc1cc(OC)cc(N(CCNC(C)C)c2ccc3ncc(-c4cnn(C)c4)nc3c2)c1
active: AC50 [1] 66.1 nM | AC50 [2] 66.1 nM | AC50 [3] 83.3 nM

CCOc1ccc(Cc2cc([C@@H]3O[C@H](CO)[C@@H](O)[C@H](O)[C@H]3O)ccc2Cl)cc1
inactive: outcome [1] | outcome [2] | outcome [3] | outcome [4] | outcome [5] | outcome [6] | plate-normalised HSF1 focus index [9] 1.07
6780: cell count [9]
1.4: SSMD [9]

COCCOc1nc(-c2ccc(Cl)c(Cl)c2)n(-c2ccc(NC(=O)CCl)cc2)n1
-7.88: z-score [8, 16]
0.519: fold change [7, 12]
active: AC50 [1] 1320 nM | AC50 [2] 2630 nM | AC50 [3] 2950 nM | AC50 [5] 2630 nM | viability ([10]; at 0.00122 µM, OCI-P5x cells, with rucaparib 20 µM, 100% = cells with rucaparib alone) 93.4% | viability ([10]; at 0.00488 µM, OCI-P5x cells, without rucaparib) 99.8% | viability ([10]; at 0.0781 µM, OCI-P5x cells, with rucaparib 20 µM, 100% = cells with rucaparib alone) 95.6% | viability ([10]; at 0.0781 µM, OCI-P5x cells, without rucaparib) 97.3% | viability ([10]; at 0.313 µM, OCI-P5x cells, with rucaparib 20 µM, 100% = cells with rucaparib alone) 96.8% | viability ([10]; at 0.313 µM, OCI-P5x cells, without rucaparib) 90.6% | viability ([10]; at 1.25 µM, OCI-C5x cells, with rucaparib 10 µM, 100% = cells with rucaparib alone) 97.1% | viability ([10]; at 1.25 µM, OCI-P5x cells, with rucaparib 20 µM, 100% = cells with rucaparib alone) 86.3% | viability ([10]; at 1.25 µM, OCI-P5x cells, without rucaparib) 86.9% | viability ([10]; at 5 µM, OCI-C5x cells, with rucaparib 10 µM, 100% = cells with rucaparib alone) 2.67% | viability ([10]; at 5 µM, OCI-C5x cells, without rucaparib) 92.5% | viability ([10]; at 5 µM, OCI-P5x cells, with rucaparib 20 µM, 100% = cells with rucaparib alone) 1.14% | viability ([10]; at 5 µM, OCI-P5x cells, without rucaparib) 6.27%
3290: cell count [7, 14]
3760: cell count [7, 13]
inactive: outcome [4] | outcome [6] | fold change [7, 11] 1.14 | z-score [8, 15] -0.782 | viability ([10]; at 0.000305 µM, OCI-C5x cells, with rucaparib 10 µM, 100% = cells with rucaparib alone) 125% | viability ([10]; at 0.000305 µM, OCI-C5x cells, without rucaparib) 115% | viability ([10]; at 0.000305 µM, OCI-P5x cells, with rucaparib 20 µM, 100% = cells with rucaparib alone) 104% | viability ([10]; at 0.000305 µM, OCI-P5x cells, without rucaparib) 105% | viability ([10]; at 0.00122 µM, OCI-C5x cells, with rucaparib 10 µM, 100% = cells with rucaparib alone) 131% | viability ([10]; at 0.00122 µM, OCI-C5x cells, without rucaparib) 104% | viability ([10]; at 0.00122 µM, OCI-P5x cells, without rucaparib) 103% | viability ([10]; at 0.00488 µM, OCI-C5x cells, with rucaparib 10 µM, 100% = cells with rucaparib alone) 131% | viability ([10]; at 0.00488 µM, OCI-C5x cells, without rucaparib) 113% | viability ([10]; at 0.00488 µM, OCI-P5x cells, with rucaparib 20 µM, 100% = cells with rucaparib alone) 105% | viability ([10]; at 0.0195 µM, OCI-C5x cells, with rucaparib 10 µM, 100% = cells with rucaparib alone) 114% | viability ([10]; at 0.0195 µM, OCI-C5x cells, without rucaparib) 106% | viability ([10]; at 0.0195 µM, OCI-P5x cells, with rucaparib 20 µM, 100% = cells with rucaparib alone) 103% | viability ([10]; at 0.0195 µM, OCI-P5x cells, without rucaparib) 100% | viability ([10]; at 0.0781 µM, OCI-C5x cells, with rucaparib 10 µM, 100% = cells with rucaparib alone) 125% | viability ([10]; at 0.0781 µM, OCI-C5x cells, without rucaparib) 111% | viability ([10]; at 0.313 µM, OCI-C5x cells, with rucaparib 10 µM, 100% = cells with rucaparib alone) 124% | viability ([10]; at 0.313 µM, OCI-C5x cells, without rucaparib) 112% | viability ([10]; at 1.25 µM, OCI-C5x cells, without rucaparib) 112%

CC1Oc2cc(cnc2N)-c2c(nn(C)c2C#N)CN(C)C(=O)c2ccc(F)cc21 (centres undefined)
active: AC50 [1] 14800 nM | AC50 [2] 6610 nM | AC50 [3] 7420 nM
inactive: outcome [5]

CC1(C)OCCn2c1nc1c(N3CCOCC3)nc(-c3cnc(N)nc3)nc12
active: AC50 [1] 3720 nM | AC50 [2] 1860 nM | AC50 [3] 1480 nM | AC50 [5] 1320 nM

c1ccc(-c2cc(CCC3CCNCC3)c3ccccc3n2)cc1
active: AC50 [1] 23500 nM | AC50 [2] 23500 nM | AC50 [3] 23500 nM

CCc1cc2c(c(OCC(F)(F)F)c(C(=O)NC3CCN(C(=O)CO)CC3)n2C)c(=O)n1CC(=O)c1ccccc1
inactive: outcome [1] | outcome [2] | outcome [3] | outcome [5]

CCCCNc1ncc(-c2ccc(CN3CCOCC3)cn2)c(NC2CCC(O)CC2)n1 (centres undefined)
active: AC50 [1] 2570 nM | AC50 [3] 1820 nM
inactive: outcome [2]

CC#CC(=O)N1CCC[C@H]1c1nc(-c2ccc(C(=O)Nc3ccccn3)cc2)c2c(N)nccn12
inactive: outcome [1] | outcome [2] | outcome [3] | outcome [5]
